In all, about 5,500 compounds went through this assay and about 2,000 (36%) were called active. Roughly 18% stayed inconclusive and do not appear here. No stated cut-off is given here; in the data, active means normalized growth mostly below about 0.91 (no sharp cut-off); inconclusive means no clear call, values can overlap the other calls; inactive means mostly above about 0.92. The list shows a part of the results.
Assay: chemical genetic growth profiling, strain panel (AID 1159580);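 further: tested at 20 µM; growth read once vehicle control cultures reached saturation at 30 °C; 1 = growth at the plate median or of vehicle wells; lower values mean less growth of the strain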
Conditions: S. cerevisiae deletion strains, growth OD
[1] = locus YAL013W, strain DEP1, hits give low values
[2] = locus YAL040C, strain CLN3, hits give low values
[3] = locus YCL061C, strain MRC1 (second series), hits give low values
[4] = locus YDR363W, strain ESC2, hits give low values
[5] = locus YER002W, strain NOP16, hits give low values
[6] = locus YJR075W, strain HOC1, hits give low values
[7] = locus YNL153C, strain GIM3, hits give low values
[8] = locus YNL175C, strain NOP13, hits give low values
[9] = locus YNL197C, strain WHI3, hits give low values
[10] = locus YNL224C, strain SQS1, hits give low values
[11] = locus YNL322C, strain KRE1, hits give low values
[12] = locus YOR083W, strain WHI5 (second series), hits give low values
[13] = locus YPL055C, strain LGE1, hits give low values
[14] = locus YMR263W, strain SAP30, hits give low values
[15] = locus YNL128W, strain TEP1, hits give low values

Measured: normalized growth

N[C@H]1CONC1=O
inactive: [1] 1.01 | [2] 1.08 | [3] 0.995 | [4] 0.995 | [5] 0.988 | [6] 1.02 | [7] 0.955 | [8] 0.986 | [9] 1.02 | [10] 0.994 | [11] 1.01 | [12] 0.993 | [13] 0.992

NCCC(=O)NCCc1cnc[nH]1
inactive: [1] 1 | [2] 0.98 | [3] 0.997 | [5] 0.993 | locus YGR078C, strain PAC10, hits give low values 1.01 | [14] 1 | [15] 1.01 | [8] 0.966 | [9] 0.984 | [10] 0.998 | [12] 1 | locus YPL241C, strain CIN2, hits give low values 1.01

N=C(N)SCCc1cnc[nH]1
inactive: [2] 0.985 | [3] 0.988 | [4] 1.01 | [5] 1.02 | [6] 0.998 | [14] 0.979 | [15] 0.995 | [7] 0.972 | [8] 0.992 | [9] 0.98 | [10] 0.991 | [11] 0.979 | [12] 0.988 | [13] 1
